An excerpt weighted towards active compounds, which were near 9.2% of everything screened.
FLuc counter = counter-screen for miR-21 project: firefly luciferase inhibitors or activators. P08659. purified FLuc, Km substrates, luminescence inhibition. Potency, µM (highest dose often 57.5 µM), for inactives: top-dose activity change, negative = inhibition, usual class: inhibitors. 360,000 compounds, 6.9% hits. AID 588342;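 note: plate controls were vehicle for no effect and reference inhibitor for full effect; nearly all actives have a fitted effect of over 55% in size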
Target sequence (P08659 whole entry, looked up): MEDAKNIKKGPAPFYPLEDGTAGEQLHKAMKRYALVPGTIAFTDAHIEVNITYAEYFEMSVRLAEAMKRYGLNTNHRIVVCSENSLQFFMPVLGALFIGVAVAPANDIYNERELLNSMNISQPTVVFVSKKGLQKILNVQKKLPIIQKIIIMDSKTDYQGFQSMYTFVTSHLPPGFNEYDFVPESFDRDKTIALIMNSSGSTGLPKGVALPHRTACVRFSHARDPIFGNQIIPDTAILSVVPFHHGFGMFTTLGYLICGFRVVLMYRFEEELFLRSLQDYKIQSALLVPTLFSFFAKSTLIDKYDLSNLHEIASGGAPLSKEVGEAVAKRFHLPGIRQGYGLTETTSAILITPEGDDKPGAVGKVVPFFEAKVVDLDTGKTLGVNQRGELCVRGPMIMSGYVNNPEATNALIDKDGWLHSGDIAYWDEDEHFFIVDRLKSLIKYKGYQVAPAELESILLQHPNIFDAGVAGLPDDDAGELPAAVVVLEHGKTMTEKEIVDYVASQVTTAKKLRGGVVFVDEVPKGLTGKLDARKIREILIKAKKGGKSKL
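Purified P. pyralis luciferase (10nM final) with 10uM D-luciferin and 10uM ATP (Km levels) in 50mM Tris acetate pH 7.5, 10mM Mg acetate, 0.01% Tween-20, 0.05% BSA; qHTS 6-point titration, ~60 µM downward; luminescence read.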
SMN2 splice enh = increases expression of the SMN2 splice variant; HEK293 SMN2-luciferase splicing reporter, luminescence, 30-36 h; 210,000 compounds, 2.8% hits; AID 1458; Potency, µM (highest dose often 46.1 µM), for inactives: at the top dose activity change, positive = activation, actives largely listed as activators; note: % of control where 0% means no effect; nearly all actives have a fitted effect of over 55% in size
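HEK293 cells carry an SMN2 minigene-luciferase reporter in which exon 7 inclusion puts luciferase in frame. Cells were seeded at 2000 cells/well, attached for 10-12 hours, then exposed to compounds for 30-36 hours at 37C before ONE-Glo luminescence.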
NPC1 prom act = activators of NPC1 promoter; AID 485313; Potency, µM (series often up to 9.22 µM), without a hit: at the highest dose activation, usual class: activators; 320,000 compounds, 2.4% hits; Huh7 NPC1 promoter luciferase reporter, 24 h; note: % of control where 0% means no effect; nearly all actives have a fitted effect of over 60% in size
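Luminescence read-out of NPC1 promoter-driven luciferase in stably transfected Huh7 cells; compounds delivered in DMSO and left 24 h at 37C, 5% CO2, qHTS titration format.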
ELG1 genotoxic = induces genotoxicity in HEK293T cells with luciferase-tagged ELG1. HEK293T ELG1-luciferase reporter, luminescence, 16 h. 330,000 compounds, 1.3% hits. Potency, µM (highest dose often 46 µM), for the others: at the highest dose activity change, positive = activation, most hits filed as activators; note: % of control where 0% means no effect; nearly all actives have a fitted effect of over 60% in size
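After overnight (16 hr) compound treatment at 37 °C, ELG1-luciferase HEK293T cells were lysed with ONE-Glo; luminescence quantified 30 min later at room temperature.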
Rab9 promoter act = Rab9 promoter activation; 320,000 compounds, 2.8% hits; Potency, µM (titrated, usually from 9.22 µM), without a hit: at the highest dose activation, negative = inhibition, hits mostly activators; Huh7 Rab9 promoter-luciferase reporter, luminescence, 24 h; note: % of control where 0% means no effect; nearly all actives have a fitted effect of over 60% in size
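Luminescence from Amplite-detected luciferase (10 minutes, ambient) reports Rab9 promoter activation. Before that, stable Rab9-luciferase Huh7 cells (1500/well, reduced-serum OP-MEM I plus 10% FBS) were exposed to compound for 24 hours at 37C.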
ELG1 DNA repair = ELG1-dependent DNA repair inhibition; HEK293T ELG1-luciferase reporter, luminescence, 16 h; DNA damage induced by 5-fluorouridine; AID 504467; 330,000 compounds, 2.3% hits; Potency, µM (top dose mostly 46.1 µM), inactives show at the top dose activity change, negative = inhibition, most hits filed as inhibitors; note: % is set by controls: 0 for no effect and ±100 for the full control effect; nearly all actives have a fitted effect of over 55% in size
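Cells (2,000 per well) received 5-fluorouridine plus test compound or DMSO and were incubated 16 hr at 37 °C, 5% CO2. Luciferase activity was read by luminescence 30 min after ONE-Glo addition; signal suppression marked inhibition of damage-induced ELG1 function.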
* marks the source's active call; other numbers are inactive results; [ ] = dose if it differs, or a comment. Calls come from the whole dose curve; as a rule, active = well fitted curve in the direction sought with a large enough effect; inconclusive = small, poorly fitted or top-dose-only effect, or another doubt; inactive = no such curve, though single readings can be large; an effect the other way counts as inactive or inconclusive. Potency is the fitted concentration of half-maximal effect.

Cc1cc(NC(=O)CC2CCCC2)ccc1Br was read as FLuc counter 19µM*, NPC1 prom act -30%, ELG1 genotoxic inconclusive, Rab9 promoter act inconclusive and ELG1 DNA repair inconclusive.
For O=C(NCCc1ccc(Cl)cc1)c1cnc2n(c1=O)CCS2 the results were FLuc counter inconclusive, SMN2 splice enh inconclusive, NPC1 prom act 25%, ELG1 genotoxic inconclusive, Rab9 promoter act inconclusive and ELG1 DNA repair inconclusive.
`COc1cc(N=Nc2ccc3ccccc3c2)ccc1O` gave FLuc counter 5.4µM*, NPC1 prom act 3.2µM*, ELG1 genotoxic 12µM*, Rab9 promoter act inconclusive and ELG1 DNA repair inconclusive.
COc1ccc(/C=C/C(=O)Nc2cc(-c3nc4ccccc4o3)ccc2OC)cc1 was read as FLuc counter inconclusive and SMN2 splice enh -8%.
For CCOC(=O)c1[nH]c2ccc(OCC)cc2c1NC(=O)CN1CCC2(CC1)OCCO2 the results were FLuc counter 2%, SMN2 splice enh 17%, NPC1 prom act 11%, ELG1 genotoxic 5%, Rab9 promoter act 1% and ELG1 DNA repair 8.2µM*.
For O=C(Nc1ccc(N2CCOCC2)cc1)Nc1ccc(Cl)c(Cl)c1 the results were FLuc counter inconclusive, SMN2 splice enh 19%, NPC1 prom act 29%, ELG1 genotoxic 16%, Rab9 promoter act 35% and ELG1 DNA repair inconclusive.
Cc1c(Cc2ccccc2)c(=O)n2c([nH]c3ccccc32)c1C#N was read as FLuc counter 5%, NPC1 prom act 2%, ELG1 genotoxic -18%, Rab9 promoter act 0% and ELG1 DNA repair 2.3µM*.
NC(=O)C1(N2CCCCC2)CCN(C(=S)Nc2ccc(S(N)(=O)=O)cc2)CC1 was read as FLuc counter -6%, NPC1 prom act -4%, ELG1 genotoxic -1%, Rab9 promoter act -6% and ELG1 DNA repair 1%.
`Cc1cc(-c2ccccc2)nc(N(C)N)c1S(C)(=O)=O` gave FLuc counter -3%, SMN2 splice enh -9%, NPC1 prom act -4%, ELG1 genotoxic 6%, Rab9 promoter act -4% and ELG1 DNA repair -2%.
Screening CC1CCN(Cc2nnnn2CCCC(=O)N(C)C2CCOC2)CC1 (stereo unspecified) returned FLuc counter -2%, NPC1 prom act -1%, ELG1 genotoxic 1%, Rab9 promoter act 0% and ELG1 DNA repair 1%.
For CC(C)CN(C(=O)CCNC(=O)c1ccccc1Cl)C1CCS(=O)(=O)C1 (stereo unspecified) the results were FLuc counter -1%, NPC1 prom act 0%, ELG1 genotoxic 1%, Rab9 promoter act -3% and ELG1 DNA repair 2%.
For CN(C)c1ccc(N2CN=C3SCC(=O)N3C2)cc1 the results were FLuc counter 11µM*, SMN2 splice enh -12%, NPC1 prom act 15%, ELG1 genotoxic inconclusive, Rab9 promoter act 6% and ELG1 DNA repair inconclusive.
Cc1ccc(CNS(=O)(=O)c2ccc3c(c2)NC(=O)C(C)S3)cc1 (stereo unspecified) was read as FLuc counter 1%, NPC1 prom act 2%, ELG1 genotoxic -4%, Rab9 promoter act -3% and ELG1 DNA repair 0%.
Screening Cc1cc(C)nc(Nc2nc(=O)c3ccccc3s2)n1 returned FLuc counter 17µM*, SMN2 splice enh inconclusive, NPC1 prom act inconclusive, ELG1 genotoxic 18µM*, Rab9 promoter act inconclusive and ELG1 DNA repair inconclusive.
`C=C(C)CN1C(=O)C2(OCCO2)c2ccccc21` gave FLuc counter -1%, NPC1 prom act -1%, ELG1 genotoxic 0%, Rab9 promoter act 2% and ELG1 DNA repair 12%.
Screening O=S(Cc1ccc(Br)cc1)Cc1nnc(SCc2ccc(Cl)cc2)n1-c1ccccc1 (stereo unspecified) returned FLuc counter -3%, SMN2 splice enh -43%, NPC1 prom act -5%, ELG1 genotoxic -6%, Rab9 promoter act -12% and ELG1 DNA repair inconclusive.
`O=C(NCCO)c1ccc2nc(-c3ccco3)c(-c3ccco3)nc2c1` gave FLuc counter 15µM*, SMN2 splice enh 2%, NPC1 prom act 1%, ELG1 genotoxic -9%, Rab9 promoter act 18% and ELG1 DNA repair -22%.
`Cc1ccc(CNC(=O)c2ccc(Cn3c(SCc4ccc(F)cc4)nc4cccnc43)cc2)o1` gave FLuc counter 3.8µM* and SMN2 splice enh 0%.
`Cc1ccc(NC(=O)c2cc(-c3ccc4c(c3)OCO4)on2)cc1` gave FLuc counter -5%, SMN2 splice enh -3%, NPC1 prom act 1%, ELG1 genotoxic 17%, Rab9 promoter act 20% and ELG1 DNA repair inconclusive.
Screening O=C(COC(=O)c1ccc(O)cc1O)Nc1ccc2c(c1)OCCO2 returned FLuc counter 15µM*, NPC1 prom act 0%, ELG1 genotoxic inconclusive, Rab9 promoter act -2% and ELG1 DNA repair inconclusive.
For COc1ccc(NC(=O)Nc2ccc3c(c2)CCC3)c(OC)c1 the results were FLuc counter -3%, SMN2 splice enh -7%, NPC1 prom act 4%, ELG1 genotoxic 12%, Rab9 promoter act 10% and ELG1 DNA repair 24%.
COc1cc(C(=O)Nc2nc(-c3ccc(C)cc3)cs2)ccc1OCC(=O)N1CCOCC1 was read as FLuc counter inconclusive, SMN2 splice enh -42%, NPC1 prom act 13%, ELG1 genotoxic -11%, Rab9 promoter act 29% and ELG1 DNA repair 21µM*.
Screening CCOC(=O)CSc1nc(C)c2cc(OC)ccc2n1 returned FLuc counter 24µM*, SMN2 splice enh 41%, NPC1 prom act -5%, ELG1 genotoxic inconclusive, Rab9 promoter act 2% and ELG1 DNA repair inconclusive.
`CCOc1ccc(OCCC(=O)OCC(=O)Nc2ccc(C)c(S(=O)(=O)N3CCCCC3)c2)cc1` gave FLuc counter 11µM*, NPC1 prom act -1%, ELG1 genotoxic 0%, Rab9 promoter act -1% and ELG1 DNA repair 3%.
For Cc1ccc(Nc2c(-c3ccc(N4CCOCC4)cc3)nc3ncccn23)cc1 the results were FLuc counter inconclusive, SMN2 splice enh 9%, NPC1 prom act -2%, ELG1 genotoxic -2%, Rab9 promoter act -3% and ELG1 DNA repair -25%.
CN1C(=O)[C@H]2[C@@H](/C=C/c3ccccc3)N3C(=O)CN(CCO)C(=O)[C@@]3(C)[C@H]2C1=O was read as FLuc counter -1%, NPC1 prom act 2%, ELG1 genotoxic 1%, Rab9 promoter act -3% and ELG1 DNA repair 9%.
